Experimental findings from PubChem BioAssay are described below.

This assay in a line: NFkB reporter suppression in cystic fibrosis bronchial cells – cell-based, uHTS hits, panel, cytotoxicity readout, dose response (AID 624344). To be noted: CF bronchial epithelial cells, PAF-induced NFkB reporter inhibition, with PAF, run 2; at 79 µM (top of the series) unless noted.
With `CC(C)=CCc1c(O)cc(O)c2c1OC(c1ccc(O)cc1)CC2=O` (stereo unspecified), the inhibition came to 108%. Take `O=S(=O)(Nc1nc2ccccc2nc1N1CCN(c2ccccc2F)CC1)c1ccc(Cl)cc1`: the inhibition is 111%. To `Cn1c(N2CCN(C(c3ccccc3)c3ccccc3)CC2)nc2c1c(=O)[nH]c(=O)n2C` belongs 104%. `C[C@@H](NC(=O)c1coc(=O)c(Br)c1)c1ccccc1`: the inhibition was determined as 99.8% [at 19.8 µM]. Regarding `C=CCN(CC=C)c1ncnc2[nH]ncc12`, the inhibition worked out at 109%. In the case of `COC(=O)c1ccc2c(c1)C(C)(C)C(/C=C/c1ccccc1O)=[N+]2C`, the inhibition was 80.5%. The figure for `c1nc(N2CCOCC2)c2c3c(sc2n1)CCCC3` is 107%. As for `Cc1ccc(Cl)cc1-c1cc(C(=O)NCc2cc(C(F)(F)F)cc(C(F)(F)F)c2)[nH]n1`, the inhibition came out at 96.5%. As for `CC1C(=O)N(Cc2cn(Cc3ccco3)nn2)CCS(=O)(=O)N1Cc1ccc(-c2ccccc2C(F)(F)F)cc1` (stereo unspecified), the inhibition came to 114%. To `CCN1CCN(Cc2ccc(NC(=O)c3ccc(C)c(NC(=O)c4csc(-c5ccncc5)n4)c3)cc2C(F)(F)F)CC1` belongs 101%; to `Cc1ccc(C(=O)c2cncc(Br)c2)cc1`, 93.4%. For the compound `CCN1CCN(Cc2ccc(NC(=O)c3ccc(C)c(NC(=O)c4ccc5n[nH]nc5c4)c3)cc2C(F)(F)F)CC1`, the inhibition amounted to 111%. As to `COc1ccc([C@]2(C(C)C)ON(c3ccccc3C(F)(F)F)C2=O)cc1`, the inhibition worked out at 91.5%. Take `C=CC[C@]12CC=CC(=O)[C@@]1(O)O[C@H](c1ccc(OC)c(OC)c1)[C@H]2C`: the inhibition stood at 87.5%. For `CN(Cc1ccco1)c1ncnc2ccc(-c3ccoc3)cc12`, the inhibition was determined as 101%. As to `O=C(NCCc1ccccc1)c1coc(=O)c(Br)c1`, the inhibition worked out at 106% [at 39.5 µM]. To `COc1ccc(S(=O)(=O)N2c3ccc(F)cc3CCC2C)cc1` (stereo unspecified) belongs 71.7%. For `Cc1cccc(N2CCN(C(=O)c3[nH]c(C(F)(F)F)nc3-c3ccccc3)CC2)c1C`, the inhibition was found to be 103%. Turning to `CCOC(=O)c1c(C)cc2c(CO)n[nH]c(=O)c2c1C`, the inhibition worked out at 95.8%. To `CCOC(=O)[C@@H]1[C@H]2COc3ccc(Br)cc3[C@H]2N2C(=O)N(c3ccc(C)cc3)C(=O)[C@]12C` belongs 35.9%. `Cc1cc(C)c(C#N)c(SCC(=O)c2ccc(Cl)cc2Cl)n1`: the inhibition was 101%. To `Cc1cccc(NC(=O)Nc2ccc(C#N)cc2)n1` belongs 113%. The figure for `O=[N+]([O-])c1cccc(NC(=S)Nc2nc(-c3ccccc3Cl)cs2)c1` is 99.8%. On to `CN(C)c1ccc(-c2nn3c(-c4ccccc4Cl)nnc3s2)cc1`, for which the inhibition was 65.9%. Regarding `CCOC(=O)C1(C(=O)OCC)COC(=O)C1CN1Cc2cc3ccccc3nc2C1` (stereo unspecified), the inhibition was 65.6%. On to `COc1ccc(COC(=O)C2=C(C)NC(=O)NC2c2ccc(F)cc2)cc1` (stereo unspecified), for which the inhibition was 105%.

The term inhibition denotes the drop in the measured response relative to a control, in per cent.
